Where “and” joins values, the source holds several entries; their conditions need not be identical. Equal entries are not always repeated. Records with an inconclusive call do not appear. Where a call stands in place of a potency, no number is given. The source holds several records for some structures; these can differ, active in one and inactive in another. Calls of active or inactive are those of the source. Unless noted, the call rests on the fitted dose curve; in most records, active means well fitted curve in the direction sought with a large enough effect in the repeat runs; inconclusive means weak or mixed curves; inactive means no such curve, though single readings can be large; an effect the other way counts as inactive or inconclusive.
Assays:
[1] = qHTS assay to identify small molecule agonists of the hypoxia (HIF-1) signaling pathway - cell viability counter screen (AID 1224844; calls by dose curve; further: nearly all actives have a fitted effect of over 50% in size; further: potency means the concentration at half of the fitted maximal effect)
Outline: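 HRE-bla ME-180 cells, 2,000/well in 0.5% dialyzed FBS medium, treated 17 h at 37C with compounds. Viability read in the same wells as the bla reporter, by CellTiter-Glo luminescence after 30 min at room temperature.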

[2] = qHTS assay to identify small molecule agonists of H2AX (AID 1224845; active means well fitted activation curve with a large enough effect in the signal ratio in the repeat runs, not every such curve was filed as active; the % refers to the signal ratio)
Outline: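 Phospho-H2AX Ser139 measured by HTRF (ex 320 nm; em 665 and 620 nm) after 24 hr antibody incubation. Compounds, 15 concentrations, 0.76% DMSO, were applied to CHO-K1 cells for 3hr at 37C before lysis.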

[3] = qHTS assay to identify small molecule agonists of the hypoxia (HIF-1) signaling pathway (AID 1224846; active means well fitted activation curve with a large enough effect in the signal ratio in the repeat runs, not every such curve was filed as active; the % refers to the signal ratio)
Outline: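 HRE-bla ME-180 beta-lactamase reporter cells in medium with 0.5% dialyzed FBS, pre-incubated 5 h then exposed to compounds 17 h at 37C, 5% CO2; reporter induction read with CCF4-AM FRET substrate.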

[4] = qHTS assay to identify small molecule agonists of H2AX - cell viability counter screen (AID 1224847; calls by dose curve;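 further: wild-type CHO-K1 cells; top concentration of the series differs between compounds; nearly all actives have a fitted effect of over 30% in size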)
Outline: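 After overnight plating of 1000 CHO-K1 cells per well, a 15-concentration compound series was applied for 3 hr at 37C. Luminescence from CellTiter-Glo, read following 30 min at room temperature, reflected cell viability.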

[5] = qHTS assay to identify small molecule antagonists of the estrogen related receptor (ERR) signaling pathway from Tox21 library (AID 1224848); further: nearly all actives have a fitted effect of over 50% in size; further: potency means the concentration at half of the fitted maximal effect
Outline: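 Antagonist-mode screen of the Tox21 10K library in an NTP-provided ERR reporter cell line; 18 h compound exposure at 37 C, luminescence measured with ONE-Glo.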

[6] = qHTS assay to identify small molecule agonists of the estrogen related receptor (ERR) signaling pathway from Tox21 library (AID 1224849; calls by dose curve; further: nearly all actives have a fitted effect of over 15% in size); conditions: ERR reporter cell line, ONE-Glo luciferase, 18 h
Outline: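 ERR reporter cells (NTP line) pre-incubated 6 hours at 37 C, then exposed to compounds for 18 hours at 37 C. ONE-Glo luciferase luminescence was read after 30 minutes at room temperature.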

[7] = qHTS RealTime-Glo MT Cell Viability Assay in HEK293 cells - 32 hour (AID 1224868); further: nearly all actives have a fitted effect of over 50% in size; further: potency means the concentration at half of the fitted maximal effect
Outline: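 HEK293 cells seeded with NanoLuc/prosubstrate reagent, rested 5 h at 37 C, then dosed and kept at 37 C up to 40 h. Nonlytic real-time luminescence from viable cells read at 0, 8, 16, 24, 32 and 40 h.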

[8] = A CellTox Green Cytotoxicity Assay to monitor cytotoxicity in HEK293 cells - 0 hour (AID 1224869); further: nearly all actives have a fitted effect of over 50% in size; further: potency means the concentration at half of the fitted maximal effect
Outline: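 HEK293 cells, 600/well, were preincubated 5 hours and then exposed to compounds at 37 C for up to 40 hours. A cell-impermeant cyanine dye staining dead-cell DNA was read by fluorescence at 0, 8, 16, 24, 32 and 40 h time points.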

[9] = qHTS RealTime-Glo MT Cell Viability Assay in HepG2 cells - 40 hour (AID 1224870); further: nearly all actives have a fitted effect of over 50% in size; further: potency means the concentration at half of the fitted maximal effect
Outline: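 Real-time viability: cells seeded at 600 per well together with NanoLuc and cell-permeant prosubstrate, compounds added after 5 h incubation. Luminescence tracked at 0, 8, 16, 24, 32 and 40 h of exposure.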

[10] = qHTS RealTime-Glo MT Cell Viability Assay in HepG2 cells - 24 hour (AID 1224867); further: nearly all actives have a fitted effect of over 50% in size
Outline: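 HepG2 cells (600/well) were dispensed with RealTime-Glo reagents, incubated 5 h at 37 °C, then treated with compounds in DMSO for up to 40 h. Nonlytic NanoLuc luminescence reflecting viable cells was read at each stated time point.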

Structure (SMILES) | Potency [1] | outcome [2] | Potency [3] | Potency [4] | Potency [5] | activity change, positive = activation ([6]; at 92.4 µM (top of the series)) | Potency [7] | Potency [8] | Potency [9] | activity change, positive = activation ([6]; at 42.5 µM (top of the series)) | Potency [10]
O=CCCCC=O | 21.1 µM (active) and 19.5 µM (active) | inactive | inactive | inactive | inactive | -0.881% (inactive) and -3.51% (inactive) | 42.1 µM (active) and inactive | inactive | inactive |  | 
O=C(/C=C/c1ccccc1)OCc1ccccc1 | inactive | inactive | inactive | inactive | inactive | 36.2% (active) | inactive | inactive | inactive | 33.8% (active) | inactive
C=C(C)C(=O)OCCOC(=O)C(=C)C | inactive | inactive | inactive | inactive | inactive | -0.0914% (inactive) and 4.51% (inactive) | inactive | inactive | inactive |  | inactive
O=CCc1ccccc1 | inactive | inactive | inactive | inactive |  |  | inactive | inactive | inactive |  | inactive
CCCCNS(=O)(=O)c1ccccc1 | inactive | inactive | inactive | inactive |  |  | inactive and 4.36 µM (active) | inactive | inactive |  | inactive
Cc1cccc([N+](=O)[O-])c1C | inactive | inactive | inactive | inactive |  |  | inactive | inactive | inactive |  | 
c1cc(-c2ccncc2)ccn1 | inactive | inactive | inactive | inactive |  |  | inactive | inactive | inactive |  | 
O=C(c1ccccc1)c1ccc(O)cc1O | inactive | inactive | inactive | inactive |  |  | inactive | inactive | inactive |  | 
O=C(c1ccccc1)c1ccccc1O | inactive | inactive | inactive |  | inactive | -0.602% (inactive) and -1.04% (inactive) | inactive | inactive | inactive |  | inactive
Nc1ncn([C@@H]2O[C@H](CO)[C@@H](O)[C@H]2O)c(=O)n1 | 13.8 µM (active) | inactive |  | inactive | 864 nM (active) and 1.19 µM (active) | -55.9% (inactive) | inactive | inactive | inactive | -50.1% (inactive) | inactive
O=S(=O)(O)c1ccc(O)cc1 | inactive | inactive | inactive | inactive |  |  | inactive | inactive | inactive |  | 
C[C@]12CC[C@H]3[C@@H](CCC4=CC(=O)CC[C@@]43C)[C@@H]1CC[C@@H]2C(=O)CO | inactive | inactive |  | inactive | 27.3 µM (active) and 26.6 µM (active) | -55.9% (inactive) | 24.5 µM (active) | inactive | inactive | -34.2% (inactive) | inactive
COc1ccc(OC)c(C(O)CNC(=O)CN)c1 (stereo unspecified) | inactive | inactive |  | inactive | inactive | -28% (inactive) | inactive | inactive | inactive | -0.419% (inactive) | inactive
OCCO | inactive | inactive | inactive | inactive |  |  | inactive | inactive | inactive |  | inactive
c1ccncc1 | inactive | inactive | inactive | inactive |  |  | inactive | inactive | inactive |  | 
CC1=CCC(C(C)(C)O)CC1 (stereo unspecified) | inactive | inactive | inactive | inactive |  |  | inactive | inactive | inactive |  | inactive
OC1CCCCCCCCCCC1 | inactive | inactive | inactive | inactive |  |  | inactive | inactive and 43.6 µM (active) | inactive |  | inactive
C=C(C)C1CC=C(C)CC1 (stereo unspecified) | inactive | inactive | inactive | inactive |  |  | inactive | inactive | inactive |  | inactive
O=P(O)(O)O | inactive | inactive | inactive | inactive |  |  | inactive | inactive | inactive |  | 
c1ccc(Nc2ccccc2)cc1 | inactive | inactive | inactive |  | 27.3 µM (active) and inactive | -73.5% (inactive) and -5.69% (inactive) | 19.5 µM (active) and inactive | inactive | 43.6 µM (active) and inactive |  | inactive
CC(=O)c1ccccn1 | inactive | inactive | inactive | inactive |  |  | inactive | inactive | inactive |  | inactive

Structure (SMILES) | Potency [1] | outcome [2] | Potency [3] | Potency [4] | Potency [5] | activity change, positive = activation ([6]; at 92.4 µM (top of the series)) | Potency [7] | Potency [8] | Potency [9] | activity change, positive = activation ([6]; at 42.5 µM (top of the series)) | Potency [10]
COc1ccc(C(=O)CC(=O)c2ccc(C(C)(C)C)cc2)cc1 | inactive | inactive | inactive | inactive |  |  | 29.6 µM (active) and inactive | inactive | inactive |  | inactive
O=C(OCc1ccccc1)c1ccccc1O | inactive | inactive | inactive | inactive |  |  | inactive | inactive | inactive |  | inactive
CCC(C)(O)CCCC(C)C (stereo unspecified) | inactive | inactive | inactive | inactive |  |  | inactive | inactive | inactive |  | inactive
CCCCOCCOCCO | inactive | inactive | inactive | inactive |  |  | inactive | inactive | inactive |  | inactive
CC(C)=CCCC(C)CCO (stereo unspecified) | inactive | inactive | inactive | inactive |  |  | inactive | inactive | inactive |  | inactive
NNc1ccc(C(=O)O)cc1 | inactive | inactive | inactive | inactive |  |  | inactive | inactive | inactive |  | inactive
CCCCC(CC)COC(=O)c1ccc(N(C)C)cc1 (stereo unspecified) | inactive | inactive | inactive | inactive |  |  | inactive | inactive | inactive |  | 
C[Si](C)(C)O[Si](C)(C)C | inactive | inactive | inactive | inactive |  |  | inactive | inactive | inactive |  | inactive
CCCCCCCCCC(=O)OC | inactive | inactive | inactive | inactive |  |  | inactive | inactive | inactive |  | 
CC(=O)CC/C=C(\C)CCC=C(C)C | inactive | inactive | inactive | inactive |  |  | inactive | inactive | inactive |  | 
CC(C(=O)O)c1cccc(C(=O)c2ccccc2)c1 (stereo unspecified) | inactive | inactive |  | inactive | inactive | 2.6% (inactive) | inactive | inactive | inactive | 0.181% (inactive) | inactive
Cc1ncc[nH]1 | inactive | inactive | inactive | inactive |  |  | inactive | inactive | inactive |  | inactive
c1ccc2c(c1)Oc1ccccc1S2 | inactive | inactive | inactive | inactive |  |  | inactive | inactive | inactive |  | inactive
CN(C)C(=N)N=C(N)N | inactive | inactive | inactive | inactive |  |  | inactive | inactive | inactive |  | inactive
OC[C@H]1O[C@@H]2O[C@H]3[C@H](O)[C@@H](O)[C@@H](O[C@H]4[C@H](O)[C@@H](O)[C@@H](O[C@H]5[C@H](O)[C@@H](O)[C@@H](O[C@H]6[C@H](O)[C@@H](O)[C@@H](O[C@H]7[C@H](O)[C@@H](O)[C@@H](O[C@H]8[C@H](O)[C@@H](O)[C@@H](O[C@H]1[C@H](O)[C@H]2O)O[C@@H]8CO)O[C@@H]7CO)O[C@@H]6CO)O[C@@H]5CO)O[C@@H]4CO)O[C@@H]3CO | inactive | inactive | inactive | inactive |  |  | inactive | inactive | inactive |  | 
O=C=Nc1ccc(Cc2ccc(N=C=O)cc2)cc1 | inactive | inactive |  | inactive | inactive | -19.6% (inactive) | inactive | inactive | inactive | 2.14% (inactive) | 
OC(CCl)CCl | inactive | inactive | inactive | inactive |  |  | inactive | inactive | inactive |  | 
COc1cc([C@@H]2c3cc4c(cc3[C@H](O)[C@H]3COC(=O)[C@H]23)OCO4)cc(OC)c1OC | inactive | inactive | inactive | inactive |  |  | 0.0489 µM (active) | inactive | inactive |  | inactive
C=CC(C)(CCC=C(C)C)OC(C)=O (stereo unspecified) | inactive | inactive | inactive | inactive |  |  | inactive | inactive | inactive |  | 
Cn1cnc([N+](=O)[O-])c1Sc1ncnc2nc[nH]c12 | inactive | inactive |  | inactive | inactive | 19.9% (active) | 19.4 µM (active) | inactive | inactive | 8.83% (inactive) | inactive
COc1ccccc1/C=C/C=O | inactive | inactive | inactive | inactive |  |  |  | inactive | inactive |  | 
